In PubChem BioAssay (NCI) one finds growth inhibition data, which are given here for 21 molecules.

Compounds without any hit were thinned out: in the full panel of roughly 79,000, 15% have a hit. Unmarked numbers belong to inactive results. Calls of active or inactive are those of the source. No stated cut-off is given here; in the data, active means growth inhibition above about 70%; inactive means the rest.

Experiment [1] is described as follows: NCI Yeast Anticancer Drug Screen. Data for the rad50 strain (AID 155).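 Further: 0% = growth of vehicle-only cultures of the same strain.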 Particulars: S. cerevisiae rad50 strain growth inhibition; at 50.0 µM; hits give high values. The method in brief: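 A DNA repair-deficient yeast mutant serves as the test organism; compound-induced growth inhibition is calculated against vehicle-treated cells.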
Experiment [2] in a line: NCI Yeast Anticancer Drug Screen. Data for the mec2-1 strain (AID 157). Particulars: S. cerevisiae mec2-1 strain, at 50.0 µM, hits give high values. The method in brief:
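Strain: mec2-1 (DNA repair/cell cycle alteration). Compound exposure, then growth measured; inhibition expressed relative to vehicle.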

A short description of experiment [3]: NCI Yeast Anticancer Drug Screen. Data for the sgs1 mgt1 strain (AID 161).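 Further: 0% = growth of cultures given vehicle only.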 The settings on record: S. cerevisiae sgs1 mgt1 strain, at 50.0 µM, hits give high values. Summed up: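 Mutant yeast exposed to compound; growth scored against vehicle-only wells.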
A short description of experiment [4]: NCI Yeast Anticancer Drug Screen. Data for the cln2 rad14 strain (AID 165).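 Further: 0% = growth equal to vehicle treated cultures.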 Particulars: S. cerevisiae cln2 rad14 strain, at 50.0 µM, hits give high values. The method in brief: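 Compounds are applied to the cln2 rad14 yeast strain, and growth is then compared with that of vehicle-treated cultures to give inhibition.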
Experiment [5] can be described thus: NCI Yeast Anticancer Drug Screen. Data for the bub3 strain (AID 167). The settings on record: S. cerevisiae bub3 mutant strain, at 50.0 µM, hits give high values. The method in brief: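 Inhibition values come from growth of compound-treated mutant yeast normalised to vehicle-treated controls.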
Experiment [6] is described as follows: NCI Yeast Anticancer Drug Screen. Data for the mlh1 rad18 strain (AID 175). The settings on record: S. cerevisiae mlh1 rad18 strain growth inhibition; at 50.0 µM; hits give high values. The method in brief:
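Read-out is yeast growth inhibition, calculated against vehicle-only controls. The compound was applied to a strain engineered with DNA damage repair alterations.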

On to `CC(=O)Oc1ccc2c(c1)Cc1cc([N+](=O)[O-])ccc1-2`, for which the growth inhibition in experiment [1] is 8.45%; in experiment [2], 14.2%; in experiment [3], 14.9%; in experiment [4] it was -9.5%; in experiment [5], 32.7%; in experiment [6], 20.6%.
As to `Cc1ccc2nc[nH]c(=O)c2c1`, the growth inhibition is -1.1% in experiment [1]; 13.3% in experiment [2]; 7.85% in experiment [3]; -70.6% in experiment [4]; 19.4% in experiment [5]; -12.8% in experiment [6].
Regarding `COc1ccc(C(=O)C[n+]2cc(Br)cc3ccccc32)cc1`, the growth inhibition in experiment [1] was -3.1%; in experiment [2] it was 11.8%; in experiment [3] it was 1.5%; in experiment [4] it was 22.9%; in experiment [5] it was -3.05%; in experiment [6], 54.5%.
For the molecule `CCN(CCC#N)c1cccc(C)c1`, the growth inhibition was -12.2% in experiment [1]; 1.6% in experiment [2]; -5.75% in experiment [3]; 9.8% in experiment [4]; -16.8% in experiment [5]; -7.55% in experiment [6].
With `CS(=O)(=O)CC(O)(c1ccccc1)c1ccccc1`, the growth inhibition in experiment [1] was -21.4%; in experiment [2] it was -2.4%; in experiment [3] it was 9.5%; in experiment [4], -13.3%; in experiment [5] it was 1.55%; in experiment [6], 28.1%.
Regarding `CCN(CC)c1ccc(CO)cc1`, the growth inhibition in experiment [1] was 7.65%; in experiment [2], 4.8%; in experiment [3] it was -22.8%; in experiment [4], -9.85%; in experiment [5], -1.05%; in experiment [6], -13.2%.
Regarding `CC(=O)CC(=O)NC(C)c1ccccc1` (stereo unspecified), the growth inhibition in experiment [1] is -4.05%; in experiment [2], -12.8%; in experiment [3], -4.65%; in experiment [4], -18.5%; in experiment [5] it was -7.3%; in experiment [6], 3.2%.
In the case of `CCOC(=O)N1CCN(P(=O)(c2ccccc2)N2CCN(C(=O)OCC)CC2)CC1`, the growth inhibition in experiment [1] is 7.35%; in experiment [2], -28.4%; in experiment [3] it was 1.85%; in experiment [4], -31.6%; in experiment [5] it was -0.75%; in experiment [6], 9.85%.
Consider `COC(=O)C1(OC)C(=O)NC2=C1C(=O)c1ccccc1C2=O` (stereo unspecified), for which the growth inhibition in experiment [1] is -12.1%; in experiment [2], -13%; in experiment [3], -4.1%; in experiment [4] it was -18.8%; in experiment [5] it was 9.3%; in experiment [6] it was 4.8%.
For the molecule `COc1ccc2cc(C(=O)c3ccccc3)c(=O)oc2c1`, the growth inhibition was -0.1% in experiment [1]; -20.9% in experiment [2]; 18.8% in experiment [3]; 11.1% in experiment [4]; 12.2% in experiment [5]; -13.6% in experiment [6].
Regarding `C/C(=N/NC(=S)NNC(=S)N(C)c1ccccc1)c1nccc2ccccc12`, the growth inhibition in experiment [1] is 85.8% (active); in experiment [2], 87% (active); in experiment [3] it was 86% (active); in experiment [4], 79.2% (active); in experiment [5], 76.6% (active); in experiment [6] it was 79.8% (active).
On to `CC(=O)N(C)c1ccc(Nc2cc(S(=O)(=O)O)c(N)c3c2C(=O)c2ccccc2C3=O)cc1`, for which the growth inhibition was -20.2% in experiment [1]; -14.1% in experiment [2]; -27.4% in experiment [3]; -13.8% in experiment [4]; -37.3% in experiment [5]; -4.25% in experiment [6].
For `COc1cccc2c1[C@]1(O)C(O)CCCC21` (stereo partly specified), the growth inhibition was -43.6% in experiment [1]; -6.6% in experiment [2]; -60.6% in experiment [3]; 5.95% in experiment [4]; -31.9% in experiment [5]; -35.7% in experiment [6].
Regarding `O=C(O)c1c(Br)c(Br)c(Br)c(Br)c1C(=O)Nc1cccc2c(O)cccc12`, the growth inhibition was 42.4% in experiment [1]; 24.9% in experiment [2]; 25.2% in experiment [3]; 14.4% in experiment [4]; 24.3% in experiment [5]; 44.9% in experiment [6].
On to `O=C(C(=Nc1ccccc1)C(=Nc1ccccc1)C(=O)c1ccccc1)c1ccccc1`, for which the growth inhibition was 78.8% (active) in experiment [1]; 32.1% in experiment [2]; 55.2% in experiment [3]; 8.5% in experiment [4]; 15.3% in experiment [5]; 37% in experiment [6].
Turning to `C[C@H]1C(=O)c2c(cc(O)c(C3OC(CO)C(O)C(O)C3O)c2O)OC1c1ccc(O)c(O)c1` (stereo partly specified), the growth inhibition was 2.65% in experiment [1]; -18.6% in experiment [2]; -16.8% in experiment [3]; 8.45% in experiment [4]; -0.25% in experiment [5]; 12.6% in experiment [6].
Turning to `CCCCCCCCCCCCCBr`, the growth inhibition in experiment [1] was 29.8%; in experiment [2], -0.95%; in experiment [3] it was 13.2%; in experiment [4], 19.9%; in experiment [5], 18.1%; in experiment [6], 15.8%.
Turning to `COC(=O)C(Br)(C(=O)OC)C(c1ccccc1)c1ccccc1`, the growth inhibition in experiment [1] is 38.1%; in experiment [2] it was 41.3%; in experiment [3], 72.3% (active); in experiment [4], 26.2%; in experiment [5] it was 41.8%; in experiment [6], 37.3%.
For `O=C(O)[C@@H]1[C@H](C(=O)O)[C@H](C(=O)O)C[C@@H]1C(=O)O`, the growth inhibition in experiment [1] is 6.2%; in experiment [2] it was -33.9%; in experiment [3], -24.9%; in experiment [4], -1.85%; in experiment [5] it was -69%; in experiment [6], 20.1%.
For the molecule `CCOC(=O)c1cnc(NCCCCCCNc2ncc(C(=O)OCC)c(=O)[nH]2)[nH]c1=O`, the growth inhibition in experiment [1] was 29.7%; in experiment [2], -1.5%; in experiment [3], -3.65%; in experiment [4], -6.8%; in experiment [5] it was -3.1%; in experiment [6], 21.7%.
Consider `CC(C)=CCC1=C(O)c2ccccc2C(=O)C1=O`, for which the growth inhibition in experiment [1] was 16.6%; in experiment [2] it was 5.15%; in experiment [3], 14.2%; in experiment [4], 0.4%; in experiment [5] it was -4.25%; in experiment [6], 13.1%.
